Assay results from PubChem BioAssay.

What follows are compounds tested against Homeobox protein Hox-A13 (Mus musculus) (UniProt Q62424) (assay: inhibitors of HoxA13-DNA binding, primary screen, biochemical, fluorescence polarization, labeled oligonucleotide (AID 1185)). Settings: 15 min, higher = more signal, called active from +8 up or from −8 down.
Homeobox protein Hox-A13 (Mus musculus), sequence (Q62424 whole entry, looked up): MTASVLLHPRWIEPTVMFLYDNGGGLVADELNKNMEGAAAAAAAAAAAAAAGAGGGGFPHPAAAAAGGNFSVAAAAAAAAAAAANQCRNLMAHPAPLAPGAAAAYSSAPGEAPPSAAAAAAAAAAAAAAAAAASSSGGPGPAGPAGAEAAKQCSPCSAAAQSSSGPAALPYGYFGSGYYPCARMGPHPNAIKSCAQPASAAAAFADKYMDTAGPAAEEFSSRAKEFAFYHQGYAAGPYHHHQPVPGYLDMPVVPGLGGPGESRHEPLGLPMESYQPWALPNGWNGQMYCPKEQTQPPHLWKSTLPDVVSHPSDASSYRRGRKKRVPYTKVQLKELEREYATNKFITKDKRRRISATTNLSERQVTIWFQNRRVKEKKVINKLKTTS

z-score, inactive:
Cc1cc(C)c(C(O)C2C=CC3C(=O)N(c4ccccc4)C(=O)C3N2Nc2ccccc2)c(C)c1 (stereo not given) -3.33
CC(C)NC(=O)[C@@]1(Cc2ccccc2I)c2ccccc2C(=O)N(Cc2ccccc2C(F)(F)F)[C@H]1c1ccc(CO)cc1 -3.19
COc1ccc(CCNC(=O)[C@@H]2c3ccccc3C(=O)N(Cc3ccccc3)[C@H]2c2ccc(CO)cc2)cc1 -3.2
COC(=O)C(CC#Cc1ccc2c(c1)[C@]1(C(=O)N2)[C@H](c2ccccc2OCCO)N2[C@H](c3ccccc3)[C@H](c3ccccc3)OC(=O)[C@H]2[C@@H]1C(=O)Nc1nc2ccccc2s1)C(=O)OC 0.787
C=CCN1C(=O)[C@@]2(O[C@@H](CCO)[C@H]([Si](C)(C)c3ccc(OC)cc3)[C@H]2C)c2cc(NC(=O)[C@H](C)O)ccc21 -5.68
O=C(O)[C@]1(CCS(=O)(=O)c2ccccc2)N=C(c2ccc(OCCCO)cc2)O[C@@H]1c1ccccc1 -4.32
CC1=C2[C@@H](CCc3ccccc3)OB(O)C[C@@H]2[C@@H]2C(=O)C=CC(=O)[C@@H]2C1 -6.24
CN(C)C(=O)[C@@]1(CCC(=O)OC(C)(C)C)COC(c2ccc(OCCCO)cc2)=N1 -3.81
COCCOC(=O)N1C(=O)[C@@]2(c3cc(C#CCC(C(=O)OC)C(=O)OC)ccc31)[C@H](C(=O)N1CCCCCCC1)[C@H]1C(=O)O[C@H](c3ccccc3)[C@H](c3ccccc3)N1[C@@H]2c1ccc(O)cc1 -0.454
COc1ccc([Si](C)(C)[C@@H]2[C@@H](CCO)O[C@]3(C(=O)N(Cc4ccccc4)c4ccc(N5CCCCC5=O)cc43)[C@H]2C)cc1 -4.29
Cc1ccc(N2C(=O)c3ccccc3[C@](C)(C(=O)NC(C)C)[C@@H]2c2ccc(CO)cc2)nc1 -0.858
COC(=O)[C@]1(Cc2ccccc2N=[N+]=[N-])N=C(c2ccc(OCCCO)cc2)O[C@@H]1c1ccccc1 -2.09
C=CC[C@]1(C(=O)NCC(O)CO)N=C(c2ccc(OCCCO)cc2)O[C@H]1c1ccccc1N=[N+]=[N-] (stereo not given in full) -3.71
C=C(/C(=C/C[C@@H](OC(C)=O)c1ccccc1OCCO)c1cnc2ccccc2c1)C(C)C -5.18
CCN(CC)c1ccc(N2CC=CC34O[C@@H]5/C=C\CCCOC(=O)C5[C@H]3C(=O)N(CCCCCCO)[C@@H]4C2=O)cc1 (stereo not given in full) -5.09
COCCCNC(=O)[C@@]1(Cc2ccccc2N=[N+]=[N-])N=C(c2ccc(OCCCO)cc2)O[C@H]1c1ccccc1CN=[N+]=[N-] 0.427
COc1ccccc1CN1C(=O)c2ccccc2[C@@]2(Cc3ccccc3N(C3CC3)C2=O)[C@@H]1c1ccc(CO)cc1 -2.14
COC(=O)C(CC#Cc1ccc2c(c1)[C@]1(C(=O)N2)[C@H](c2ccc(OCCO)cc2)N2[C@H](c3ccccc3)[C@H](c3ccccc3)OC(=O)[C@H]2[C@@H]1C(=O)O)C(=O)OC -5.67
CC(C)CCC[C@@H](C)[C@H]1CC[C@@]2(C)C3=C(CC[C@]12C)[C@@]1(C)CC[C@H](OC(=O)C(C)(C)C)C(C)(C)C1CC3 (stereo not given in full) -1.44
COCCCNC(=O)[C@@]1(C)c2ccccc2C(=O)N(c2ccc(C)cn2)[C@H]1c1ccc(CO)cc1 -1.9
O=C1O[C@@H](c2ccccc2)[C@@H](c2ccccc2)N2[C@@H](c3ccc(O)cc3)[C@]3(C(=O)Nc4ccc(C#CC5(O)CCCCCC5)cc43)[C@@H](C(=O)N3CCN(c4ncccn4)CC3)[C@H]12 -1.72
COC(=O)C(CC#Cc1ccc2c(c1)[C@]1(C(=O)N2)[C@H](c2ccc(O)cc2)N2[C@H](c3ccccc3)[C@H](c3ccccc3)OC(=O)[C@H]2[C@@H]1C(=O)O)C(=O)OC -6.45
C=CC[C@@]1(C(=O)NCCN2CCOCC2)N=C(c2ccc(OCCCO)cc2)O[C@@H]1c1ccccc1 -6.6
NC(=O)[C@H]1[C@@H]2C(=O)O[C@@H](c3ccccc3)[C@@H](c3ccccc3)N2[C@@H](c2ccc(O)cc2)[C@]12C(=O)Nc1ccc(C#CC3(O)CCCCCC3)cc12 -1.28
CC(C)C[C@@H]1NC(=O)[C@@]23C(=O)N[C@@H](Cc4ccccc4)C2[C@H](C)[C@@]2(C)O[C@H]2C3/C=C/C/C=C\CNC(=O)[C@@H]2CCCN2C1=O (stereo not given in full) -6.29
